From PubChem BioAssay
Most compounds without a hit are left out; they make up all but 21% or so of the library.
NS1 function inh – blocks influenza NS1 protein function | hit rate 0.4% among 270,000 | Potency, µM (series often up to 46.1 µM), for inactives: top-dose activity, positive = more growth | AID 2326; calls by dose curve; also: potency is read from the fitted curve at half-maximal effect; actives are rising curves; nearly all actives have a fitted effect of over 50% in size
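Growth recovery, yeast-based: influenza A NS1 expressed in S. cerevisiae causes slow growth, and suppressors are detected by OD600. The parent strain without NS1 is used as positive control.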
Shiga toxin inh – inhibitors of Shiga toxin in Vero cells; Vero cells, Shiga toxin protein synthesis inhibition reporter; inhibition, % at 38.7 µM; hit rate 9.2% among 290,000; in the data active = inhibition mostly above about 28%, no sharp cut-off; inactive = mostly below about 43%; also: 0% is about no effect
Pf growth 48h – P. falciparum growth inhibition at 48 hours (one generation) | P. falciparum luciferase growth in erythrocytes, 48 h | hit rate 5.9% among 310,000 | Potency, µM (highest dose often 28.7 µM), inactives show at the highest dose activity change, negative = inhibition, hits mostly inhibitors; also: potency is read from the fitted curve at half-maximal effect; % is scaled to controls: 0 for no effect and ±100 for the full control effect
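Growth was read as firefly luciferase luminescence after a 48 h, 37 C, 5% CO2 exposure of compounds to reporter-bearing P. falciparum cultures (0.1% parasitemia, 2% hematocrit final) in Albumax-supplemented RPMI 1640.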
Sm TGR block – blocks Schistosoma mansoni thioredoxin glutathione reductase. Q962Y6. purified TGR, DTNB reduction, TNB absorbance 405 nm. Potency, µM (doses to about 114 µM), for the others: at the top dose activity change, negative = inhibition, hits mostly inhibitors. hit rate 3% among 360,000. AID 485364; also: potency is read from the fitted curve at half-maximal effect; % is scaled to controls: 0 for no effect and ±100 for the full control effect; nearly all actives have a fitted effect of over 60% in size
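TGR 20 nM + NADPH 100 uM (dispensed conc.), cpd preinc 15 min RT; start with NADPH (500 uM addition) then DTNB (15 mM addition). Kinetic TNB absorbance, 405 nm filter. Four-parameter Hill fit across titration.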
Pf growth 96h – P. falciparum growth inhibition at 96 hours; P. falciparum luciferase reporter growth, 96 h; Potency, µM (series often up to 28.7 µM), for the others: at the highest dose activity change, negative = inhibition, actives largely listed as inhibitors; hit rate 6.9% among 320,000; also: potency is read from the fitted curve at half-maximal effect; % is scaled to controls: 0 for no effect and ±100 for the full control effect
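Readout is luminescence from an integrated firefly luciferase in P. falciparum. Red cells, 2% hematocrit and 0.05% parasitemia final, were cultured with compound through two parasite generations (96 hours) at 37 C, 5% CO2.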
CHX counter – counter-screen for Shiga toxin inhibitors: cycloheximide protein synthesis inhibition | hit rate 12% among 300,000 | AID 2314 | cell reporter, cycloheximide protein synthesis inhibition counterscreen | max response, %; in the data active = max response mostly above about 13%, no sharp cut-off; inactive = mostly below about 14%; also: read at 38.3 µM for the half of the compounds with a filed dose; 0% is about no effect
An asterisk follows results filed as active; [ ] = another dose, or the depositor's remark. Unless noted, calls follow the shape of the dose curve; as a rule, active = well fitted curve in the direction sought with a large enough effect; inconclusive = small, poorly fitted or top-dose-only effect, or another doubt; inactive = no such curve, though single readings can be large; an effect the other way counts as inactive or inconclusive.

Cc1ccc(-c2cccc(NC(=O)C3C(C(=O)O)[C@@H]4C=C[C@H]3C4)c2)o1 (stereo partly drawn) was read as NS1 function inh 21%, Shiga toxin inh 33*, Pf growth 48h 0%, Sm TGR block 20µM*, Pf growth 96h 6% and CHX counter 18.
`COc1ccc(CC(=O)OCC(=O)N(C)C2CCS(=O)(=O)C2)cc1OC` (stereo not drawn) gave Pf growth 48h 4%, Sm TGR block -9% and Pf growth 96h 65%.
`CCC12CN3CCN(CC(C3)/C1=N/NC(=O)c1ccncc1)C2` gave Shiga toxin inh 42, Pf growth 48h 13%, Sm TGR block 1%, Pf growth 96h inconclusive and CHX counter -5.
COc1ccc(/C=C/C(=O)OCC(=O)N2CC(=O)Nc3ccccc32)cc1 was read as NS1 function inh -9%, Shiga toxin inh -17, Pf growth 48h -5%, Sm TGR block -1%, Pf growth 96h inconclusive and CHX counter -1.
Screening O=c1[nH]ccc2c(O)cccc12 returned NS1 function inh 3%.
`CN(C)CCNC(=O)NC1CCCCC1` gave NS1 function inh -1%, Shiga toxin inh -11, Sm TGR block 0%[11.4 µM], Pf growth 96h -23% and CHX counter -1.
`COc1ccc(NC(=S)NC(NC(=O)CF)C(Cl)(Cl)Cl)c([N+](=O)[O-])c1` (stereo not drawn) gave NS1 function inh -2%, Shiga toxin inh -11, Pf growth 48h 6%, Sm TGR block 40µM*, Pf growth 96h inconclusive and CHX counter -1.
For Cc1ccc(CNC(=O)c2cn(C3CCCC3)c(=O)c3c2c2ccccc2n3C)o1 the results were NS1 function inh -36%, Shiga toxin inh 2, Pf growth 48h inconclusive, Sm TGR block 8.9µM*, Pf growth 96h 12% and CHX counter 6.
`CSCC[C@H](N)C(=O)N[C@@H](CCCN=C(N)N)C(=O)N[C@@H](CC(C)C)C(=O)N[C@@H](Cc1ccccc1)C(=O)N[C@H](C(=O)O)C(C)C` gave Shiga toxin inh -15 and CHX counter -1.
`CCc1ccccc1NC(=O)CSc1nc(C)c(C)o1` gave NS1 function inh -25%, Shiga toxin inh 9, Pf growth 48h 18%, Sm TGR block -13%, Pf growth 96h 23% and CHX counter 1.
For COC(=O)c1ccccc1SCC(=O)Nc1ccc(N2CCOCC2)cc1 the results were NS1 function inh 12%, Shiga toxin inh 55*, Pf growth 48h 43%, Sm TGR block -24%, Pf growth 96h 91% and CHX counter 37*.
`COc1ccc(N2C(=O)CC(N3CCN(c4ccc(S(C)(=O)=O)cc4)CC3)C2=O)cc1` (stereo not drawn) gave NS1 function inh 2%, Shiga toxin inh -10, Sm TGR block 18µM*, Pf growth 96h -23% and CHX counter -3.
CCOC(=O)c1c(C)[nH]c(C2=NNC(=Nc3ccccc3)SC2)c1C was read as NS1 function inh 18%, Shiga toxin inh 30*, Pf growth 48h 3.3µM*, Sm TGR block -13%, Pf growth 96h 3.7µM* and CHX counter 20*.
Cc1ccc(NC(=O)CSc2nn(-c3ccccc3)c(=S)s2)cc1S(=O)(=O)N(C)C was read as NS1 function inh 8%, Shiga toxin inh 15, Pf growth 48h inconclusive, Sm TGR block -1%, Pf growth 96h 3.3µM* and CHX counter 10.
`Cc1ccccc1C(=O)NNc1ccc(-c2csnn2)cc1` gave NS1 function inh -35%, Shiga toxin inh 5, Pf growth 48h 1.9µM*, Sm TGR block -9%, Pf growth 96h 13% and CHX counter 2.
For CC(C)CN(C1CCS(=O)(=O)C1)S(=O)(=O)c1ccc(C(C)C)cc1 (stereo not drawn) the results were Pf growth 48h -15%, Sm TGR block 1% and Pf growth 96h inconclusive.
`CC1=C(C(=O)N(C)C)C(c2ccc(N3CCOCC3)cc2)NC(=O)N1` (stereo not drawn) gave Shiga toxin inh 24, Pf growth 48h 18%, Sm TGR block -18%, Pf growth 96h 42% and CHX counter 9.
Screening Cn1c2ccccc2c2cc(C(=O)OCC(=O)N3CC(=O)Nc4ccccc43)sc21 returned NS1 function inh -37%, Shiga toxin inh -4, Pf growth 48h 4.1µM*, Sm TGR block 0%, Pf growth 96h 2% and CHX counter -2.
